Out of some 5,500 compounds screened, about 2,000 (36%) were called active. Inconclusive results (about 18%) are left out. No stated cut-off is given here; in the data, active means normalized growth mostly below about 0.91 (no sharp cut-off); inconclusive means no clear call, values can overlap the other calls; inactive means mostly above about 0.92. The list shows a part of the results.
Assay: chemical genetic growth profiling, strain panel (AID 1159580);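 further: tested at 20 µM; growth read once vehicle control cultures reached saturation at 30 °C; 1 = growth at the plate median or of vehicle wells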
Settings: growth OD
[1] = S. cerevisiae deletion strains, locus YAL013W, strain DEP1, stronger effect = lower value

Measured: normalized growth

CCOC(=O)C1(O)Oc2cc(OC)cc(OC)c2C(=O)C1c1ccccc1 (centres undefined)
active: S. cerevisiae deletion strains, locus YBR021W, strain FUR4, stronger effect = lower value 0.837
inactive: [1] 0.969 | S. cerevisiae deletion strains, locus YBR229C, strain ROT2, stronger effect = lower value 1.01 | S. cerevisiae deletion strains, locus YCL029C, strain bik1, stronger effect = lower value 0.996 | S. cerevisiae deletion strains, locus YDL035C, strain GPR1, stronger effect = lower value 0.984 | S. cerevisiae deletion strains, locus YDL074C, strain BRE1, stronger effect = lower value 0.947 | S. cerevisiae deletion strains, locus YDL101C, strain DUN1, stronger effect = lower value 1 | S. cerevisiae deletion strains, locus YDL134C, strain PPH21, stronger effect = lower value 0.986 | S. cerevisiae deletion strains, locus YDL185W, strain tfp1, stronger effect = lower value 1 | S. cerevisiae deletion strains, locus YDL192W, strain arf1, stronger effect = lower value 0.982 | S. cerevisiae deletion strains, locus YDR101C, strain arx1, stronger effect = lower value 0.984 | S. cerevisiae deletion strains, locus YDR162C, strain NBP2, stronger effect = lower value 1 | S. cerevisiae deletion strains, locus YDR318W, strain mcm21, stronger effect = lower value 0.979 | S. cerevisiae deletion strains, locus YDR388W, stronger effect = lower value 0.976 | S. cerevisiae deletion strains, locus YDR502C, strain sam2, stronger effect = lower value 0.932 | S. cerevisiae deletion strains, locus YEL061C, strain CIN8, stronger effect = lower value 0.996 | S. cerevisiae deletion strains, locus YER110C, stronger effect = lower value 0.977 | S. cerevisiae deletion strains, locus YER155C, strain BEM2, stronger effect = lower value 0.978 | S. cerevisiae deletion strains, locus YER167W, strain BCK2, stronger effect = lower value 1 | S. cerevisiae deletion strains, locus YGL078C, strain dbp3, stronger effect = lower value 0.993 | S. cerevisiae deletion strains, locus YGL086W, strain mad1, stronger effect = lower value 0.97 | S. cerevisiae deletion strains, locus YGL248W, strain PDE1, stronger effect = lower value 0.99 | S. cerevisiae deletion strains, locus YGR135W, strain pre9, stronger effect = lower value 0.925 | S. cerevisiae deletion strains, locus YGR252W, strain gcn5, stronger effect = lower value 0.815 | S. cerevisiae deletion strains, locus YHR079C, strain IRE1 (second series), stronger effect = lower value 0.974 | S. cerevisiae deletion strains, locus YHR094C, strain hxt1, stronger effect = lower value 0.981 | S. cerevisiae deletion strains, locus YHR129C, strain ARP1, stronger effect = lower value 0.993 | S. cerevisiae deletion strains, locus YHR200W, strain rpn10, stronger effect = lower value 0.959 | S. cerevisiae deletion strains, locus YIL066C, strain RNR3, stronger effect = lower value 1 | S. cerevisiae deletion strains, locus YIL073C, strain SPO22, stronger effect = lower value 0.968 | S. cerevisiae deletion strains, locus YIL125W, strain kgd1, stronger effect = lower value 0.989 | S. cerevisiae deletion strains, locus YIR030C, strain dcg1, stronger effect = lower value 0.983 | S. cerevisiae deletion strains, locus YJL095W, strain BCK1, stronger effect = lower value 0.97 | S. cerevisiae deletion strains, locus YJL134W, strain LCB3, stronger effect = lower value 1 | S. cerevisiae deletion strains, locus YJL168C, strain set2, stronger effect = lower value 0.977 | S. cerevisiae deletion strains, locus YJL187C, strain SWE1 (second series), stronger effect = lower value 0.971 | S. cerevisiae deletion strains, locus YJR043C, strain POL32, stronger effect = lower value 0.967 | S. cerevisiae deletion strains, locus YKL009W, strain mrt4, stronger effect = lower value 0.985 | S. cerevisiae deletion strains, locus YKL068W, stronger effect = lower value 1 | S. cerevisiae deletion strains, locus YKL085W, strain MDH1 (second series), stronger effect = lower value 1.01 | S. cerevisiae deletion strains, locus YKL085W, strain MDH1, stronger effect = lower value 1.01 | S. cerevisiae deletion strains, locus YKR001C, strain vps1, stronger effect = lower value 0.97 | S. cerevisiae deletion strains, locus YLR039C, strain RIC1, stronger effect = lower value 1.03 | S. cerevisiae deletion strains, locus YLR058C, strain SHM2, stronger effect = lower value 1 | S. cerevisiae deletion strains, locus YLR102C, strain apc9, stronger effect = lower value 0.976 | S. cerevisiae deletion strains, locus YLR262C, strain YPT6, stronger effect = lower value 1.03 | S. cerevisiae deletion strains, locus YLR268W, strain sec22, stronger effect = lower value 0.973 | S. cerevisiae deletion strains, locus YLR371W, strain rom2, stronger effect = lower value 0.997 | S. cerevisiae deletion strains, locus YLR418C, strain cdc73, stronger effect = lower value 0.906 | S. cerevisiae deletion strains, locus YML016C, strain PPZ1, stronger effect = lower value 0.998 | S. cerevisiae deletion strains, locus YML032C, strain rad52, stronger effect = lower value 0.97 | S. cerevisiae deletion strains, locus YML124C, strain tub3, stronger effect = lower value 0.977 | S. cerevisiae deletion strains, locus YMR078C, strain ctf18, stronger effect = lower value 0.979 | S. cerevisiae deletion strains, locus YMR223W, strain ubp8, stronger effect = lower value 0.951 | S. cerevisiae deletion strains, locus YMR263W, strain SAP30, stronger effect = lower value 0.987 | S. cerevisiae deletion strains, locus YMR307W, strain GAS1, stronger effect = lower value 0.979 | S. cerevisiae deletion strains, locus YNL067W, strain RPL9B, stronger effect = lower value 0.983 | S. cerevisiae deletion strains, locus YNL233W, strain BNI4, stronger effect = lower value 0.955 | S. cerevisiae deletion strains, locus YNL250W, strain rad50, stronger effect = lower value 0.979 | S. cerevisiae deletion strains, locus YNL271C, strain bni1, stronger effect = lower value 0.999 | S. cerevisiae deletion strains, locus YNL298W, strain CLA4, stronger effect = lower value 1.02 | S. cerevisiae deletion strains, locus YNL307C, strain MCK1, stronger effect = lower value 0.961 | S. cerevisiae deletion strains, locus YNL322C, strain KRE1, stronger effect = lower value 0.991 | S. cerevisiae deletion strains, locus YNR052C, strain pop2, stronger effect = lower value 0.989 | S. cerevisiae deletion strains, locus YOL006C, strain TOP1, stronger effect = lower value 0.893 | S. cerevisiae deletion strains, locus YOL012C, strain htz1 1.08 | S. cerevisiae deletion strains, locus YOL147C, strain pex11, stronger effect = lower value 0.973 | S. cerevisiae deletion strains, locus YOR061W, strain CKA2, stronger effect = lower value 1.01 | S. cerevisiae deletion strains, locus YOR069W, strain VPS5, stronger effect = lower value 0.999 | S. cerevisiae deletion strains, locus YOR136W, strain idh2, stronger effect = lower value 0.981 | S. cerevisiae deletion strains, locus YOR144C, strain elg1, stronger effect = lower value 0.988 | S. cerevisiae deletion strains, locus YOR184W, strain ser1, stronger effect = lower value 0.978 | S. cerevisiae deletion strains, locus YOR316C, strain cot1, stronger effect = lower value 0.98 | S. cerevisiae deletion strains, locus YPR119W, strain clb2, stronger effect = lower value 0.96 | S. cerevisiae deletion strains, locus YPR141C, strain kar3, stronger effect = lower value 0.99 | S. cerevisiae deletion strains, locus YPR163C, strain tif3, stronger effect = lower value 0.984 | S. cerevisiae deletion strains, locus YPR167C, strain met16, stronger effect = lower value 0.961 | S. cerevisiae deletion strains, strain wtn01, stronger effect = lower value 0.973 | S. cerevisiae strains, strain wild type, stronger effect = lower value 0.99

CCOC(=O)C12CC1/C(=N\O)c1ccccc1O2 (centres undefined)
inactive: [1] 0.998 | S. cerevisiae deletion strains, locus YAL040C, strain CLN3, stronger effect = lower value 1.05 | S. cerevisiae deletion strains, locus YCL061C, strain MRC1 (second series), stronger effect = lower value 0.995 | S. cerevisiae deletion strains, locus YER002W, strain NOP16, stronger effect = lower value 1.02 | S. cerevisiae deletion strains, locus YGR229C, strain SMI1, stronger effect = lower value 0.991 | S. cerevisiae deletion strains, locus YNL153C, strain GIM3, stronger effect = lower value 1.02 | S. cerevisiae deletion strains, locus YNL175C, strain NOP13, stronger effect = lower value 1.02 | S. cerevisiae deletion strains, locus YNL197C, strain WHI3, stronger effect = lower value 1.02 | S. cerevisiae deletion strains, locus YNL224C, strain SQS1, stronger effect = lower value 1 | S. cerevisiae deletion strains, locus YOR083W, strain WHI5 (second series), stronger effect = lower value 1.02

Source: PubChem BioAssay AID1159580 (chemical genetic matrix, 2015)
